Inconclusive results are not listed. A call without a number means that no potency is given here. Activity calls are given as the source filed them. Calls come from the whole dose curve; as a rule, active = well fitted cell-killing curve with a large enough effect in the repeat runs; inconclusive = weak or mixed curves, or effect the other way; inactive = no such curve, though single readings can be large or run the other way.
assay: qHTS assay to identify small molecule antagonists of the peroxisome proliferator-activated receptor gamma (PPARg) signaling pathway - cell viability counter screen (AID 743194); settings: PPARg-bla HEK293H viability, CellTiter-Glo luminescence, 17 h, co-treated with 50 nM rosiglitazone; series mostly up to 62.6 µM; note: nearly all actives have a fitted effect of over 55% in size
Excerpt: U.S. Tox21 Program National Center for Advancing Translational Sciences [NCATS] NIH Chemical Genomics Center [NCGC] U.S. Environmental Protection Agency [EPA] National Institutes of Environmental Health Sciences [NIEHS] National Toxicology Program [NTP] U.S. Food and Drug Administration [FDA] Tox21 Assay Overview: The peroxisome proliferator-activated receptors (PPARs) are lipid-activated transcription factors of the nuclear receptor superfamily with three distinct subtypes namely PPAR alpha, PPAR delta (also called PPAR beta) and PPAR gamma (PPARg). All these subtypes heterodimerize with Retinoid X receptor (RXR) and these heterodimers regulate transcription of various genes. PPAR-gamma receptor (glitazone receptor) is involved in the regulation of glucose and lipid metabolism. To identify the compounds that activate PPAR-gamma signaling, GeneBLAzer PPAR gamma UAS-bla HEK293H cell line (Invitrogen, Carlsbad, CA, USA) containing a beta-lactamase reporter gene under the control of an Upstream Activator Sequence (UAS) was used to screen the Tox21 compound library. The cytotoxicity of the Tox21 compound library against the PPARg-bla cell line was tested in parallel by measuring the cell viability using CellTiter-Glo assay in the same wells.
Tox21 Assay Protocol Summary: PPARg-bla cells were dispensed at 3000 cells/5uL/well in 1536-well black wall/clear bottom plates using a Multidrop Combi (Thermo Fisher Scientific, Waltham, MA) dispenser. After the assay plates were incubated at 37 C and 5% CO2 for 5 h, 23 nL of compounds dissolved in DMSO, positive controls or DMSO only was transferred to the assay plate by a Pintool station (Kalypsys, San Diego, CA), followed by addition of 1ul Rosiglitazone (50 nM, final concentration in the wells). The assay plates were incubated at 37 C for 17 h, and then 1 uL of LiveBLAzerTM B/G FRET substrate was added using a Bioraptr Flying Reagent Dispenser (FRD) workstation (Beckman Coulter, Indianapolis, IN, USA). The assay plates were incubated at room temperature for 1 h and fluorescence intensity was measured by an Envision plate reader (PerkinElmer, Shelton, CT). For cell viability readout that measures cytotoxicity, 4 ul/well of CellTiter-Glo reagent was added into the assay plates using a Flying Reagent Dispenser. After 30 min incubation at room temperature, the luminescence intensity in the plates was measured using a ViewLux plate reader (PerkinElmer).

| SMILES | Potency |
| --- | --- |
| Nc1ccc(S(=O)(=O)O)c(N)c1 | inactive |
| O=C(CS)OCCOC(=O)CS | inactive |
| Nc1c(I)cc(I)c(C(=O)N(CCC(=O)O)c2ccccc2)c1I | inactive |
| CCCOCCOCCO | inactive |
| COCc1c(C(C)C)nc(C(C)C)c(/C=C/[C@@H](O)C[C@@H](O)CC(=O)O)c1-c1ccc(F)cc1 | inactive |
| O=C(O)c1cccnc1C(=O)O | inactive |
| CCCCCCCCCCOS(=O)(=O)O | inactive |
| Cc1oc(C)c(C(=O)Nc2ccccc2)c1C | inactive |
| OCCSc1ccccc1 | inactive |
| CCCC1C(CC)=CC(CC)=CN1c1ccccc1 (stereo not given) | inactive |
| CCCCCCCC/C=C\CCCCCCCC(=O)OC | inactive |
| COc1ccc(CCC(=O)c2c(O)cc(O[C@@H]3O[C@H](CO)[C@@H](O)[C@H](O)[C@H]3O[C@@H]3O[C@@H](C)[C@H](O)[C@@H](O)[C@H]3O)cc2O)cc1O | inactive |
| O=C(Nc1ccccc1)Nc1ccccc1 | inactive |
| CC1CC(O)CC(C)(C)C1 (stereo not given) | inactive |
| NC(=O)N(O)[C@@H]1COc2cc(OCc3ccccc3)ccc21 | inactive |
| CC(N)CN (stereo not given) | inactive |
| COc1ccccc1N=Nc1c(S(=O)(=O)O)cc2cc(S(=O)(=O)O)cc(NC(C)=O)c2c1O | inactive |
| COC(OC)(C(=O)c1ccccc1)c1ccccc1 | inactive |
| COCCOC(=O)C1=C(C)NC(C)=C(C(=O)OC/C=C/c2ccccc2)C1c1cccc([N+](=O)[O-])c1 (stereo not given) | inactive |
| O=S1OCCO1 | inactive |

| SMILES | Potency |
| --- | --- |
| C/C=C(\C)C(=O)OCCC(C)CCC=C(C)C (stereo not given) | inactive |
| COc1cc2c(N3CCN(C(=O)Nc4ccc(OC(C)C)cc4)CC3)ncnc2cc1OCCCN1CCCCC1 | inactive |
| CN1CCN(c2c(F)cc3c(=O)c(C(=O)O)cn4c3c2OCN4C)CC1 | inactive |
| N#C[C@@H]1C[C@@H]2C[C@@H]2N1C(=O)[C@@H](N)C12CC3CC(CC(O)(C3)C1)C2 | inactive |
| CNC(=O)N(c1ccccc1)c1ccccc1 | inactive |
| O=C1OCCN1/N=C/c1ccc([N+](=O)[O-])o1 | inactive |
| CO[C@H]1C=CO[C@@]2(C)Oc3c(C)c(O)c4c(O)c(c5c(c4c3C2=O)=NC2(CCN(CC(C)C)CC2)N=5)NC(=O)/C(C)=C\C=C/[C@H](C)[C@H](O)[C@@H](C)[C@@H](O)[C@@H](C)[C@H](OC(C)=O)[C@@H]1C | inactive |
| COc1ccc([C@@H]2Sc3ccccc3NC(=O)[C@@H]2O)cc1 | inactive |
| Cc1cc(OI)c(C(C)C)cc1-c1cc(C(C)C)c(OI)cc1C | inactive |
| CC(=N\O)/C(C)=N/O | inactive |
| Nc1nc(Cl)nc2c1ncn2[C@@H]1O[C@H](CO)[C@@H](O)[C@@H]1F | inactive |
| CCOCCn1c(C2CCN(CCc3ccc(C(C)(C)C(=O)O)cc3)CC2)nc2ccccc21 | inactive |
| CCC(C)(C)C1CCC(O)CC1 (stereo not given) | inactive |
| CCCCC(CC)COC(=O)COc1ccc(Cl)cc1C (stereo not given) | inactive |
| CN(C(=O)C(Cl)Cl)c1ccc(OC(=O)c2ccco2)cc1 | inactive |
| CC1=CC(O)CC(C)(C)C1 (stereo not given) | inactive |
| C[C@@H]1C[C@H]2[C@@H]3CCC4=CC(=O)C=C[C@]4(C)[C@@]3(F)[C@@H](O)C[C@]2(C)[C@H]1C(=O)CO | inactive |
| COc1cc2[nH]c(=O)[nH]c(=O)c2cc1OC | inactive |
| O=C(c1ccc(O)cc1)c1ccc(Cl)cc1 | inactive |
| CC(=O)[C@H]1CC[C@H]2[C@@H]3C=CC4=CC(=O)CC[C@@]4(C)[C@@H]3CC[C@]12C | inactive |

From PubChem BioAssay (Tox21)
